Test results published in PubChem BioAssay (EPA / NIEHS).
Calls of active or inactive are those of the source. The calls were made as follows: active = hit-call score of the fitted dose curve at least 0.9, where 1 is the maximum; inactive = score below 0.9.

Each compound was assayed on Insulin Like Growth Factor 1 (IGF1), IGF1 (gene 3479) (assay: LTEA_HepaRG_IGF1: Life Technologies and Expression Analysis (LTEA) Assay for Insulin Like Growth Factor 1 (IGF1) using HepaRG (AID 2283506)). Details: mRNA level, 48 h; actives raise or lower the signal.
How it was run: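 Differentiated HepaRG cells in serum-free induction medium, exposed 48 h in duplicate to 8 half-log concentrations up to 100 uM in 0.5% DMSO. IGF1 mRNA by Fluidigm qRT-PCR, normalised to ACTB, GAPDH and POLR2A.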

SMILES	outcome	AC50
Cc1ccccc1O	inactive	
O=NN(c1ccccc1)c1ccccc1	inactive	
Cc1ccccc1CO[C@@H]1C[C@@]2(C(C)C)CC[C@]1(C)O2	inactive	
CCC(C)(CC)c1cc(NC(=O)c2c(OC)cccc2OC)on1		1.79 µM (active)
CCOCCOC(C)=O	inactive	
CC1=C2C[C@H]3[C@@H](CC=C4C[C@@H](O)CC[C@@]43C)[C@@H]2CC[C@]12O[C@@H]1C[C@H](C)CN[C@H]1[C@H]2C	inactive	
Cc1ccccc1[N+](=O)[O-]	inactive	
CC(c1ccc(O)cc1)(c1ccc(O)cc1)c1ccc(O)cc1		92 µM (active)
Cc1cccc([N+](=O)[O-])c1	inactive	
CO/C=C(/C(=O)OC)c1ccccc1COc1cccc(C(F)(F)F)n1		5.31 µM (active)
C[C@]12CCC(=O)C=C1CC[C@@H]1[C@@H]2CC[C@]2(C)C(=O)CC[C@@H]12		50 µM (active)
Cc1ccc(O)c(C)c1	inactive	
CN(C)CCO	inactive	
O=C(O)C(F)(F)C(F)(F)C(F)(F)C(F)(F)C(F)(F)C(F)(F)C(F)(F)C(F)(F)C(F)(F)F		31.2 µM (active)
CN(C)c1nc(=O)n(C2CCCCC2)c(=O)n1C	inactive	
CCOP(=S)(OCC)SCSC(C)(C)C	inactive	

SMILES	outcome	AC50
Oc1c(Cl)c(Cl)c(Cl)c(Cl)c1Cl		6.52 µM (active)
ClC1=C(Cl)[C@]2(Cl)[C@@H]3[C@@H]4C[C@@H]([C@H]5O[C@@H]45)[C@@H]3[C@@]1(Cl)C2(Cl)Cl		9.92 µM (active)
O=S(=O)(O)C(F)(F)C(F)(F)C(F)(F)C(F)(F)F	inactive	
CCC(C)c1cc([N+](=O)[O-])cc([N+](=O)[O-])c1O (centres undefined)		1.24 µM (active)
ClC(Cl)=C(c1ccc(Cl)cc1)c1ccc(Cl)cc1		50 µM (active)
CC#Cc1cc(C)nc(Nc2ccccc2)n1		33.1 µM (active)
C=CC(N)=O	inactive	
CCCCCCCCCc1ccc(O)cc1	inactive	
CCC(C)(c1ccc(O)cc1)c1ccc(O)cc1	inactive	
CC(C)(c1ccccc1)c1ccc(O)cc1	inactive	
CCOC(=O)C(O)(c1ccc(Cl)cc1)c1ccc(Cl)cc1	inactive	
CCNc1nc(NC(C)C)nc(SC)n1		33.2 µM (active)
Nn1cnnc1	inactive	
O=C(O)C(F)(F)C(F)(F)C(F)(F)C(F)(F)C(F)(F)C(F)(F)C(F)(F)C(F)(F)F		77 µM (active)
Oc1ccc(C(c2ccc(O)cc2)(C(F)(F)F)C(F)(F)F)cc1	inactive	
CCCCCCCCOC(=O)c1ccccc1C(=O)OCCCCCCCC	inactive	

Each compound was assayed on Intercellular Adhesion Molecule 1 (ICAM1), ICAM1 (gene 3383) (assay: LTEA_HepaRG_ICAM1: Life Technologies and Expression Analysis (LTEA) Assay for Intercellular Adhesion Molecule 1 (ICAM1) using HepaRG (AID 2283507)). Details: mRNA level, 48 h; actives raise or lower the signal.
How it was run: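 Gain or loss of transcript in HepaRG hepatic cells is quantified by qRT-PCR after 48 h chemical exposure (up to 100 uM, half-log steps), with DMSO as baseline.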

SMILES	outcome	AC50
Cc1ccccc1O	inactive	
O=NN(c1ccccc1)c1ccccc1	inactive	
Cc1ccccc1CO[C@@H]1C[C@@]2(C(C)C)CC[C@]1(C)O2	inactive	
CCC(C)(CC)c1cc(NC(=O)c2c(OC)cccc2OC)on1	inactive	
CCOCCOC(C)=O	inactive	
CC1=C2C[C@H]3[C@@H](CC=C4C[C@@H](O)CC[C@@]43C)[C@@H]2CC[C@]12O[C@@H]1C[C@H](C)CN[C@H]1[C@H]2C	inactive	
Cc1ccccc1[N+](=O)[O-]	inactive	
CC(c1ccc(O)cc1)(c1ccc(O)cc1)c1ccc(O)cc1		33.4 µM (active)
Cc1cccc([N+](=O)[O-])c1	inactive	
CO/C=C(/C(=O)OC)c1ccccc1COc1cccc(C(F)(F)F)n1		8.33 µM (active)
C[C@]12CCC(=O)C=C1CC[C@@H]1[C@@H]2CC[C@]2(C)C(=O)CC[C@@H]12	inactive	
Cc1ccc(O)c(C)c1	inactive	
CN(C)CCO	inactive	
O=C(O)C(F)(F)C(F)(F)C(F)(F)C(F)(F)C(F)(F)C(F)(F)C(F)(F)C(F)(F)C(F)(F)F		22.7 µM (active)
CN(C)c1nc(=O)n(C2CCCCC2)c(=O)n1C		5.44 µM (active)
CCOP(=S)(OCC)SCSC(C)(C)C	inactive	

SMILES	outcome	AC50
Oc1c(Cl)c(Cl)c(Cl)c(Cl)c1Cl	inactive	
ClC1=C(Cl)[C@]2(Cl)[C@@H]3[C@@H]4C[C@@H]([C@H]5O[C@@H]45)[C@@H]3[C@@]1(Cl)C2(Cl)Cl		9.92 µM (active)
O=S(=O)(O)C(F)(F)C(F)(F)C(F)(F)C(F)(F)F	inactive	
CCC(C)c1cc([N+](=O)[O-])cc([N+](=O)[O-])c1O (centres undefined)	inactive	
ClC(Cl)=C(c1ccc(Cl)cc1)c1ccc(Cl)cc1	inactive	
CC#Cc1cc(C)nc(Nc2ccccc2)n1	inactive	
C=CC(N)=O	inactive	
CCCCCCCCCc1ccc(O)cc1	inactive	
CCC(C)(c1ccc(O)cc1)c1ccc(O)cc1	inactive	
CC(C)(c1ccccc1)c1ccc(O)cc1	inactive	
CCOC(=O)C(O)(c1ccc(Cl)cc1)c1ccc(Cl)cc1	inactive	
CCNc1nc(NC(C)C)nc(SC)n1	inactive	
Nn1cnnc1	inactive	
O=C(O)C(F)(F)C(F)(F)C(F)(F)C(F)(F)C(F)(F)C(F)(F)C(F)(F)C(F)(F)F		78.7 µM (active)
Oc1ccc(C(c2ccc(O)cc2)(C(F)(F)F)C(F)(F)F)cc1	inactive	
CCCCCCCCOC(=O)c1ccccc1C(=O)OCCCCCCCC	inactive	
